Measurements reported in article PMC4336329 (PLoS ONE, 2015).
Out of some 310,000 compounds screened, about 14,000 (4.5%) showed an effect of 50% or more. Effects have a minus sign here. The sample as a whole holds a higher share of strong results than the screen did.

Molecular target: human ether-à-go-go-related gene (hERG) potassium channel (human, UniProt Q12809)
Assay: primary screen, population patch clamp on CHO cells stably expressing hERG; higher = less effect of the substance
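Note: peak tail current of the secondary pulse compared with the same well before compound.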

Chain of human ether-à-go-go-related gene (hERG) potassium channel (Q12809 whole entry, looked up): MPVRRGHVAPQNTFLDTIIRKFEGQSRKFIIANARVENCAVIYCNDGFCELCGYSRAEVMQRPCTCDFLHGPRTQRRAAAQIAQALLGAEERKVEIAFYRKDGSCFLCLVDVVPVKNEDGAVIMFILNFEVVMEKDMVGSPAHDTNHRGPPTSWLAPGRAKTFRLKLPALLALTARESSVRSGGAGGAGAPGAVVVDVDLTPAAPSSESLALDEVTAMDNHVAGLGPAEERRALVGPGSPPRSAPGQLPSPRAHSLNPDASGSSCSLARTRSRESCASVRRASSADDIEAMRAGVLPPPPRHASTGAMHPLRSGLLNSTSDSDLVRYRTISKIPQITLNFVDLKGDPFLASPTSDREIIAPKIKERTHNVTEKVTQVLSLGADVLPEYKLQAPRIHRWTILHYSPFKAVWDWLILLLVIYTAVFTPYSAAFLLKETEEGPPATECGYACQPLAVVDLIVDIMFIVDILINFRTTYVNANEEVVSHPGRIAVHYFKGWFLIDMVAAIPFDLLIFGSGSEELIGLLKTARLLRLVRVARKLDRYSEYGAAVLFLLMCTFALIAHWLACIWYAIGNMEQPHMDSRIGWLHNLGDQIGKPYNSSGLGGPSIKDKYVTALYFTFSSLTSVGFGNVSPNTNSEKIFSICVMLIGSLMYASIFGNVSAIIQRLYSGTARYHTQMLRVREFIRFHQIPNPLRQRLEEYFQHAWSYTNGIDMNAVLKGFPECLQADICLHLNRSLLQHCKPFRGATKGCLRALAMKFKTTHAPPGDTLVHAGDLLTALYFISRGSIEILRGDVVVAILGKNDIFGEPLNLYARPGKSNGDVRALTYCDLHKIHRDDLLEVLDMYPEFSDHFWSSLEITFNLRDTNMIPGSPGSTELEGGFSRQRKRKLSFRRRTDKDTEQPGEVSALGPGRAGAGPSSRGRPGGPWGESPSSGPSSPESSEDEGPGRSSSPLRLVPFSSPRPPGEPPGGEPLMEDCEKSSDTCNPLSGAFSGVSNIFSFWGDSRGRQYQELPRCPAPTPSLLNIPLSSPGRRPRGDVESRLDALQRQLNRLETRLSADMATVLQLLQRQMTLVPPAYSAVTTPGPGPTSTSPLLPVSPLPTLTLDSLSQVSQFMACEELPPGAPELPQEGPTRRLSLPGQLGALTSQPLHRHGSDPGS

Structure (SMILES)	hERG current change (%, negative = inhibition) at 10uM [%]
CCOn1c(=O)c(-c2ccccc2)[n+]([O-])c2ccccc21	1.67
COc1ccc(CCNC(=S)NC(=O)c2cccc(Cl)c2)cc1OC	1.73
COc1ccc(OCC(=O)NCCCCCCNC(=O)COc2ccc(OC)cc2)cc1	10.6
C/C(Cn1nc([N+](=O)[O-])cc1C)=N\NC(=O)COc1ccc(Cl)cc1Cl	-66.3
COc1ccc(S(=O)(=O)N2CCC(O)(c3ccc(Cl)cc3)CC2)cc1	24.2
CCOc1ccc2ccccc2c1/C=N/NC(=O)c1c(C)cc(C)[nH]c1=O	0.637
CCOC(=O)/C=C/c1cnn(-c2ccccc2)c1	3
Cc1ccsc1C(=O)OCC(=O)NC1CCCC1	13
Cc1nn(CC2CCCCC2)c(N)c1-c1ccccc1	-12.2
Cc1ccccc1Cn1c2ccccc2c2cnn(CC(=O)NCCCN3CCN(C)CC3)c(=O)c21	-3.23
O=C(NCc1ccccc1)C1=C[C@@H](c2ccc3c(c2)OCO3)C[C@@H](OCc2ccc(CO)cc2)O1	-25
Cc1[nH]n(-c2ccccc2)c(=O)c1C=Nc1cnc2ccccc2c1	-8.67
COc1ccc(-c2cc(C(=O)N3CCN(c4ccccn4)CC3)c3ccccc3n2)cc1	-5.51
COc1cccc(N2CCN(Cc3nc(N)nc(Nc4ccccc4OC)n3)CC2)c1	-25.6
CCc1ccc(OCC(=O)N(CC)CC)cc1	-55
CCOC(=O)C1(CCOc2ccccc2)CCN(Cc2cc(OC)c(O)c(OC)c2)CC1	-77.6
O=C(Nc1ncc(Cc2cccc(Cl)c2)s1)c1ccc([N+](=O)[O-])cc1	10.6
CCN(CC(=O)NCc1cccnc1)S(=O)(=O)c1ccc(OC)cc1	-28.3
O=C(NCCNC(=O)c1ccccc1)c1ccccc1	2.89
O=C(NCCN1CCOCC1)c1ccc(NS(=O)(=O)c2cccc([N+](=O)[O-])c2)cc1	10.6
O=c1c2ccccc2nc(/C=C/c2ccc3c(c2)OCO3)n1-c1cccc(O)c1	-7.38

Structure (SMILES)	hERG current change (%, negative = inhibition) at 10uM [%]
COCCNC(=O)C(c1cccs1)N(CCc1ccccc1)C(=O)Cn1nnc2ccccc21 (centres unmarked)	6.51
CC1(C)c2ccccc2N(CC(N)=O)C12C=Cc1ccccc1O2 (centres unmarked)	-26
Cc1cc2oc(=O)c(CC(=O)NCCCO)c(C)c2c2occ(C(C)(C)C)c12	-9.35
Cn1c(N)c(C(=O)COC(=O)CSc2ccc3ccccc3c2)c(=O)n(C)c1=O	-1.77
CCOc1ccc(C2Nc3ccccc3NC3=C2C(=O)CC(C)(C)C3)cc1OC (centres unmarked)	15.6
O=C(c1cccc(F)c1)N1CCN(c2ccc([N+](=O)[O-])c(N3CCCCC3)c2)CC1	-6.87
S=C(NCc1ccc(Cl)cc1)NC1CCN(Cc2ccccc2)CC1	-41.8
CCOc1ccc(NC(=O)CN(C)C(=O)c2ccc(N3CCCCCC3)c([N+](=O)[O-])c2)cc1OCC	3.4
Nc1nc(CN2CCN(Cc3ccccc3)CC2)nc(Nc2ccccc2)n1	-66.2
COC(=O)c1cccc(CSc2nnc(C)s2)c1	-1.67
CS(=O)(=O)Nc1ccc(C2=NN(C(=O)C3CCCCC3)C(c3cccs3)C2)cc1 (centres unmarked)	-22.8
Cc1ccc(S(=O)(=O)N(C)C)cc1NC(=O)c1ccc(OC(F)(F)F)cc1	-51.3
Nc1ccc2oc3ccc(N)cc3c(=O)c2c1	13.8
COc1ccc(N2CCN(C(=O)CSc3nc4c(c(=O)n(C)c(=O)n4C)n3C(C)C)CC2)cc1	-50.2
O=Cc1cn(CCC(=O)O)nc1-c1cccc2ccccc12	13.5
CC12CC[C@H]3[C@@H](CCC4(O)C[C@H](O)CCC34/C=N/NC(=O)c3ccc(O)cc3)C1(O)CCC2C1=CC(=O)OC1 (some centres unmarked)	15
COc1ccc2c(c1)CCCN2C(N)=Nc1ccc(Cl)cc1	-63.7
CCN(CC(=O)Nc1cc(Cl)ccc1C)C(=O)COc1cccc2c1OC(C)(C)C2	-4.2
COc1ccc(CN2CCN(C(=O)CCC(=O)Nc3nnc(C4CCCCC4)s3)CC2)cc1F	-50.2
CSCC(=O)NC1CCCc2c1cnn2-c1ccc(C)c(C)c1 (centres unmarked)	-28
O=C(Nc1cccc(C(=O)O)c1)/C(=C\c1ccc2c(c1)OCO2)NC(=O)c1ccccc1Cl	3.5

Structure (SMILES)	hERG current change (%, negative = inhibition) at 10uM [%]
Cc1cc(C)cc(NC(=O)CCC(=O)Nc2cc(C)on2)c1	8.01
CCCCNC(=S)Nc1ccc2nc(N3CCN(CC)CC3)cc(C)c2c1	-44.6
CN1CCN(Cc2cc(C(C)(C)C)c(O)c(C(C)(C)C)c2)CC1	-15.1
O=C(COc1ccc(Br)cc1Br)NC1CCCC1	12.9
CCOC(=O)N1CCC(NC(=O)CCc2nc(C3=CCN(C)CC3)no2)CC1	-3.37
CN(CCCOc1ccccc1F)Cc1ccccc1.O=C(O)C(=O)O	-57.3
Cc1cc(C(=O)OCC(=O)Nc2ccc(F)cc2)c(C)n1C1CC1	5.51
CSC(=Nc1ccc(Cl)cc1)N[n+]1ccccc1.[I-]	-58.8
O=C(O)Cn1c(=O)c2c3c(sc2n(Cc2ccccc2)c1=O)CCCC3	16.6
CCOC(=O)c1sc(C)c(C(=O)NC2CCCCC2)c1N	-4.79
O=C(Cn1c(CO)nc2ccccc21)NCCc1ccccc1	-3.08
CN1CCN(c2ccc(S(=O)(=O)N3CCCCC3)cc2NC(=O)COc2ccc([N+](=O)[O-])cc2)CC1	-34.3
CN(C)C(CNC(=O)CCc1c[nH]c2ccccc12)c1ccccc1 (centres unmarked)	-5.7
Cc1ccc(-c2[nH]ncc2CN2CCN(C(=O)c3cccs3)CC2)cc1C	-62.5
O=S(=O)(NC1CCN(Cc2ccccc2)CC1)c1ccc(Cl)cc1	-41.3
CCCn1c(=N)n(CC(O)c2ccco2)c2ccccc21.Cl (centres unmarked)	-43.8
O=C(COC(=O)/C=C/c1cccc(F)c1)NC1CCCC1	4.41
CN(CCC#N)C(=S)Nc1ccc(Oc2ccccc2)cc1	-28.6
CCN1CCN(c2ncnc3sc(C)c(-c4ccccc4)c23)CC1	-57.1
CCc1cc(=O)oc2cc(C)cc(OCC(=O)NCc3ccncc3)c12	-54.8
